Compound activity (PubChem)
TDP1 cell noCPT: qHTS for Inhibitors of human tyrosyl-DNA phosphodiesterase 1 (TDP1): qHTS in cells in absence of CPT; Potency, µM (titrated, usually from 46.2 µM), without a hit: at the top dose activity change, negative = growth inhibition, actives largely listed as inhibitors; DT40 Tdp1-/- hTDP1 cells, no CPT, ATP luminescence, 48 h; hit rate 15% among 420,000; note: potency is the fitted concentration of half-maximal effect; nearly all actives have a fitted effect of over 55% in size
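Stably hTDP1-transfected Tdp1-null chicken DT40 cells were treated with library compounds minus camptothecin and grown for at least 48 hr at 37 °C, after which cellular ATP was quantified by luminescence.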
IL1B secr inh: inflammasome signaling inhibition, IL-1 beta readout; THP-1 LPS/ATP IL-1B secretion, AlphaLISA, 16 h; active compounds read low; AID 743279; activity change, % at 57.5 µM; hit rate 4.7% among 360,000; in the data active = activity change below about -50%; inconclusive = mostly about -30% to -49%
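Secreted IL-1B measured by AlphaLISA bead assay after 16 h compound exposure of THP-1 cells; compounds (final up to 57.5 uM) added 1 h before LPS (250 ng/mL) and ATP (1.25 mM) stimulation; lower signal means less secretion.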
HT1080 IDH1KD tx: toxicity to HT-1080 IDH1 knockdown cells (counter line); HT-1080 IDH1 knockdown viability, ATP luminescence, 48 h; Potency, µM (series often up to 46.1 µM), inactives show at the highest dose activity, negative = toxicity, actives largely listed as cytotoxic; hit rate 2% among 360,000; AID 686971;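 note: potency is the fitted concentration of half-maximal effect; 0% = DMSO wells and -100% = cell-free medium wells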
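Viability of IDH1-knockdown HT-1080 fibrosarcoma cells was assessed by CellTiter-Glo after 48 h at 37 °C with titrated compound; concentration-effect curves were classified by fit quality and response size.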
ELG1 repair inh: inhibitors of ELG1-dependent DNA repair in HEK293T cells. HEK293T ELG1-luciferase reporter, luminescence, 16 h; DNA damage induced by 5-fluorouridine. Potency, µM (highest dose often 46.1 µM), inactives show top-dose activity change, negative = inhibition, actives largely listed as inhibitors. hit rate 2.3% among 330,000; note: potency is the fitted concentration of half-maximal effect; nearly all actives have a fitted effect of over 55% in size
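In this reporter screen, reduction of luminescence relative to DMSO vehicle indicated activity. Compounds and 5-fluorouridine were added together to 2,000 cells per well, incubated for 16 hr at 37 °C, then developed with ONE-Glo.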
HT1080NT lethal: kills 2HG-producing HT-1080-NT fibrosarcoma cells | AID 686970 | HT-1080-NT fibrosarcoma viability, CellTiter-Glo ATP luminescence, 48 h | Potency, µM (highest dose often 46.1 µM), for the others: at the highest dose activity, negative = less viability, actives largely listed as cytotoxic | hit rate 1.6% among 360,000;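 note: NT is the 2HG producing partner of a matched IDH1 knockdown line; potency is the fitted concentration of half-maximal effect; 0% = DMSO-treated cells and -100% = media-only wells without cells; nearly all actives have a fitted effect of over 55% in size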
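Read-out is CellTiter-Glo luminescence after 10 minutes at room temperature, following 48 hours' compound treatment of HT-1080-NT cells (750 cells/well, RPMI, 5% FBS, 37 degrees C).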
TDP1 cell CPT: DT40-hTDP1 cell growth loss with CPT; chicken DT40 Tdp1-/-;hTDP1 cells + 20 nM CPT, ATP luminescence, 48 h; Potency, µM (doses to about 46.2 µM), for the others: at the highest dose activity change, negative = growth inhibition, hits mostly inhibitors; hit rate 12% among 420,000; AID 686979; note: potency is the fitted concentration of half-maximal effect; nearly all actives have a fitted effect of over 55% in size
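Chicken DT40 Tdp1-/- cells complemented with human TDP1, 400 cells/well, exposed to compounds plus 20 nM camptothecin for at least 48 h at 37 C; viability read as ATP content by CellTiter-Glo luminescence.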
* marks the source's active call; other numbers are inactive results; i = inactive; ? = inconclusive; · = no result given. Shown are actives, neighbours in structure and some others; about 19% of the full set was active somewhere. Unless noted, calls come from the whole dose curve; as a rule, active = well fitted curve in the direction sought with a large enough effect; inconclusive = small, poorly fitted or top-dose-only effect, or another doubt; inactive = no such curve, though single readings can be large; an effect the other way counts as inactive or inconclusive. Unless noted, % is set by controls: 0 for no effect and ±100 for the full control effect.

SMILES	TDP1 cell noCPT	IL1B secr inh	HT1080 IDH1KD tx	ELG1 repair inh	HT1080NT lethal	TDP1 cell CPT
Cn1cc([C@@H]2C[C@H]3CN(Cc4cccc(Cl)c4)C(=O)[C@]34CCCN24)c(-c2ccccc2)n1	?	-80.0*	-24.2%	?	-18.9%	?
CC(=O)N1CCN(C(=O)CNC(=O)c2ccc(C)s2)CC1	-18.0%	4.1	8.4%	·	7.9%	5.4%
O=C(Nc1ccccc1)N1CC2(CCN(C(=O)c3ccncc3)CC2)C1	6.6%	·	·	·	·	-4.5%
COc1cccc(-c2cc(C(=O)Nc3nc4ccccc4s3)c3ccccc3n2)c1	25.9µM*	-12.9	?	-15.8%	?	16.4µM*
COC(=O)c1c(NC(=O)COc2ccc(OC)cc2)sc2c1CCC(C)C2 (configuration not stated)	7.31µM*	·	·	·	·	?
Cc1cc2oc(C(=O)Nc3sc4c(c3C(=O)NCC3CCCO3)CCC4)cc(=O)c2cc1C (configuration not stated)	-20.4%	·	·	·	·	9.1%
COc1cccc(C2CC(c3ccccc3Cl)Nc3nc(N)nn32)c1 (configuration not stated)	-10.0%	12.4	-3.9%	10.4%	-1.1%	1.1%
C=CCn1c(SCc2cc(=O)n3ccsc3n2)nc2cc(Cl)ccc2c1=O	?	8.3	1.6%	-18.9%	6.7%	0.5%
COc1ccc(CC(N)c2csc(Nc3nccc(C(F)(F)F)n3)n2)cc1 (configuration not stated)	?	-55.9*	?	·	?	?
COc1cc(C(=O)NCc2nnc(SCC(=O)Nc3nc4ccccc4s3)o2)cc(OC)c1OC	10.3µM*	21.0	6.5%	?	0.6%	9.2µM*
C=C1C(=O)OCC2C(C(=O)O)=CC3C(C)C(C)=CC123 (configuration not stated)	18.4µM*	-70.3*	?	·	-10.8%	18.4µM*
CCOC(=O)N1CCN(c2nnc(-c3ccccc3)c3ccccc23)CC1	?	?	-14.5%	-26.4%	-2.7%	-8.5%
OCC(CO)c1cnnc2ccccc12	-12.2%	3.1	19.1%	·	1.6%	-5.4%
O=C1c2ccccc2-c2c1c1ccccc1c(=O)n2-c1ccccc1	11.6µM*	-11.2	4.3%	·	-1.1%	11.6µM*
COc1ccc(CCNC(=O)C(=O)NCC2OCCN2S(=O)(=O)c2cc(F)ccc2F)cc1OC (configuration not stated)	-29.2%	-2.6	-9.6%	?	-4.1%	?
COc1cc(C(=O)Nc2nc(OC)c(-c3ccccc3)c(OC)n2)cc(OC)c1OC	18.4µM*	-5.6	?	9.2µM*	?	?
COCCNc1c2c(nc3ccccc13)CCC2	?	-13.5	-0.6%	-13.1%	9.3%	-20.4%
COc1ccc(C(NC(C)=O)c2c(O)ccc3ccccc23)cc1OC (configuration not stated)	-9.0%	29.8	6.5%	20.5%	4.4%	1.2%
CC(C)(C)c1nnc(NC(=O)Nc2ccc(Cl)cc2)s1	16.4µM*	3.9	6.1%	5.4%	-0.4%	?
COc1cc2oc(=O)c(CC(=O)N3CCCCC3)c(C)c2cc1OC	8.7%	·	·	·	·	-18.0%
COc1ccc(CCNC(=O)CSCc2ccc(Cl)cc2)cc1OC	?	-7.2	10.0%	-24.2%	2.1%	?
O=C(CC1C(=O)NCCN1C(=O)c1ccccc1)Nc1cc(Cl)ccc1Cl (configuration not stated)	-8.8%	0.0	0.5%	1.6%	-1.7%	-4.4%
O=C(NCCc1ccccc1)c1ccc(CSc2nc3cccnc3n2Cc2ccccc2)cc1	14.6µM*	·	·	·	·	?
